Measurements published in PubChem BioAssay AID1159580 (chemical genetic matrix, 2015).
Values joined by “and” are separate entries in the source; they are usually repeats but may differ in a detail not shown here. Equal values may be shown once. Screen size: about 5,500 compounds; about 2,000 (36%) were called active. Not shown: some 18% with an inconclusive outcome. Rule as the data show it: active = normalized growth mostly below about 0.91 (no sharp cut-off); inconclusive = no clear call, values can overlap the other calls; inactive = mostly above about 0.92. Some of the results follow.

Assay: chemical genetic growth profiling, strain panel (AID 1159580);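 also: tested at 20 µM; growth read once vehicle control cultures reached saturation at 30 °C; 1 = growth at the plate median or of vehicle wells; lower values mean less growth of the strain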
Details: S. cerevisiae deletion strains, growth OD

Measured: normalized growth

CN(C)c1nc(N(C)C)nc(N(C)C)n1
inactive: locus YAL021C, strain ccr4, stronger effect = lower value 0.992 | locus YAL026C, strain drs2, stronger effect = lower value 0.979 | locus YAL030W, strain snc1, stronger effect = lower value 1 | locus YAL040C, strain CLN3, stronger effect = lower value 0.972 | locus YBL061C, strain skt5, stronger effect = lower value 0.959 | locus YBR009C, strain hhf1, stronger effect = lower value 0.97 | locus YBR021W, strain FUR4, stronger effect = lower value 1 | locus YBR023C, strain chs3, stronger effect = lower value 0.969 | locus YBR171W, strain sec66, stronger effect = lower value 0.976 | locus YBR229C, strain ROT2, stronger effect = lower value 1.01 | locus YBR231C, strain swc5, stronger effect = lower value 0.971 | locus YBR279W, strain paf1, stronger effect = lower value 1.01 | locus YCL011C, strain gbp2, stronger effect = lower value 0.959 | locus YCL016C, strain dcc1, stronger effect = lower value 0.966 | locus YCL029C, strain bik1, stronger effect = lower value 1.03 | locus YCL061C, strain MRC1, stronger effect = lower value 0.979 | locus YCL069W, strain vba3, stronger effect = lower value 0.986 | locus YCR088W, strain abp1, stronger effect = lower value 0.989 | locus YDL005C, strain med2, stronger effect = lower value 0.984 | locus YDL035C, strain GPR1, stronger effect = lower value 1.02 | locus YDL040C, strain nat1, stronger effect = lower value 0.991 | locus YDL074C, strain BRE1, stronger effect = lower value 0.991 | locus YDL101C, strain DUN1, stronger effect = lower value 1.01 | locus YDL134C, strain PPH21, stronger effect = lower value 1.01 | locus YDL185W, strain tfp1, stronger effect = lower value 1.02 | locus YDL192W, strain arf1, stronger effect = lower value 1.02 | locus YDR001C, strain nth1, stronger effect = lower value 0.977 | locus YDR069C, strain doa4, stronger effect = lower value 0.979 | locus YDR101C, strain arx1, stronger effect = lower value 1.01 | locus YDR137W, strain rgp1, stronger effect = lower value 0.924 | locus YDR150W, strain NUM1, stronger effect = lower value 1 | locus YDR159W, strain sac3, stronger effect = lower value 0.963 | locus YDR162C, strain NBP2, stronger effect = lower value 1.02 | locus YDR195W, strain ref2 0.998 | locus YDR297W, strain sur2, stronger effect = lower value 0.981 | locus YDR318W, strain mcm21, stronger effect = lower value 1.02 | locus YDR334W, strain swr1, stronger effect = lower value 0.942 | locus YDR335W, strain msn5, stronger effect = lower value 0.97 | locus YDR363W, strain ESC2, stronger effect = lower value 1.03 | locus YDR388W, stronger effect = lower value 1.02 | locus YDR392W, strain spt3, stronger effect = lower value 0.899 | locus YDR502C, strain sam2, stronger effect = lower value 1.01 | locus YEL003W, strain gim4, stronger effect = lower value 0.987 | locus YEL037C, strain rad23, stronger effect = lower value 0.988 | locus YEL061C, strain CIN8 (second series), stronger effect = lower value 0.976 | locus YEL061C, strain CIN8, stronger effect = lower value 1 | locus YER002W, strain NOP16, stronger effect = lower value 0.995 | locus YER015W, strain faa2, stronger effect = lower value 0.969 | locus YER016W, strain bim1, stronger effect = lower value 0.987 | locus YER110C, stronger effect = lower value 1.02 | locus YER111C, strain swi4, stronger effect = lower value 0.981 | locus YER155C, strain BEM2 (second series), stronger effect = lower value 0.975 | locus YER155C, strain BEM2, stronger effect = lower value 1 | locus YER167W, strain BCK2, stronger effect = lower value 1.01 | locus YFR010W, strain ubp6, stronger effect = lower value 0.956 | locus YGL078C, strain dbp3, stronger effect = lower value 1.01 | locus YGL086W, strain mad1, stronger effect = lower value 1 | locus YGL167C, strain pmr1, stronger effect = lower value 0.975 | locus YGL173C, strain kem1, stronger effect = lower value 0.959 | locus YGL227W, strain vid30, stronger effect = lower value 0.989 | locus YGL240W, strain doc1, stronger effect = lower value 0.966 | locus YGL248W, strain PDE1, stronger effect = lower value 1.01 | locus YGL253W, strain hxk2, stronger effect = lower value 0.987 | locus YGR078C, strain PAC10, stronger effect = lower value 1 and 0.999 | locus YGR135W, strain pre9, stronger effect = lower value 1.03 | locus YGR252W, strain gcn5, stronger effect = lower value 1.05 | locus YHR013C, strain ard1, stronger effect = lower value 0.964 | locus YHR027C, strain rpn1, stronger effect = lower value 0.959 | locus YHR030C, strain SLT2, stronger effect = lower value 1.01 and 0.974 | locus YHR079C, strain IRE1 (second series), stronger effect = lower value 1.02 | locus YHR079C, strain IRE1, stronger effect = lower value 0.981 | locus YHR094C, strain hxt1, stronger effect = lower value 1.02 | locus YHR129C, strain ARP1, stronger effect = lower value 1.01 | locus YHR142W, strain chs7, stronger effect = lower value 0.929 | locus YHR200W, strain rpn10, stronger effect = lower value 1.02 | locus YIL066C, strain RNR3, stronger effect = lower value 1.01 | locus YIL073C, strain SPO22, stronger effect = lower value 1.09 | locus YIL125W, strain kgd1, stronger effect = lower value 1.02 | locus YIR030C, strain dcg1, stronger effect = lower value 1.03 | locus YJL092W, strain hpr5, stronger effect = lower value 0.988 | locus YJL095W, strain BCK1 (second series), stronger effect = lower value 0.975 | locus YJL095W, strain BCK1, stronger effect = lower value 1 and 0.97 | locus YJL115W, strain asf1, stronger effect = lower value 0.959 | locus YJL129C, strain trk1, stronger effect = lower value 0.999 | locus YJL134W, strain LCB3, stronger effect = lower value 1.01 | locus YJL154C, strain vps35, stronger effect = lower value 0.986 | locus YJL164C, strain tpk1, stronger effect = lower value 0.989 | locus YJL166W, strain qcr8, stronger effect = lower value 0.958 | locus YJL168C, strain set2, stronger effect = lower value 1.01 | locus YJL187C, strain SWE1 (second series), stronger effect = lower value 1 | locus YJL187C, strain SWE1, stronger effect = lower value 0.978 | locus YJR043C, strain POL32, stronger effect = lower value 1.01 | locus YJR066W, strain TOR1, stronger effect = lower value 0.947
